# Assay outcomes (PubChem BioAssay)
# AMA1-RON2 inh = AMA1-RON2 (P. falciparum) interaction inhibition. AlphaScreen AMA1-biotinylated RON2 peptide binding. Potency, µM (series often up to 58.2 µM), hits mostly inhibitors. hit rate 0.2% among 360,000; also: nearly all actives have a fitted effect of over 45% in size
#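 AMA1 (3D7) with his tag at 25 nM final met compounds first, then biotinylated RON2 peptide at 25 nM; detection used donor plus acceptor beads, 10 µg/mL apiece, read by AlphaScreen after 30 min at room temperature.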
# VACV Venus inh = vaccinia inhibition (Venus reporter) | hit rate 0.46% among 330,000 | Potency, µM (series often up to 36.5 µM), hits mostly inhibitors | Vaccinia virus Venus reporter expression, fluorescence; calls by dose curve; tested in A549 cells; also: nearly all actives have a fitted effect of over 30% in size
# Vaccinia mCherry = vaccinia inhibition (mCherry reporter). Vaccinia virus mCherry reporter infection, fluorescence. Potency, µM (doses to about 36.5 µM), usual class: inhibitors. hit rate 0.63% among 310,000; calls by dose curve; tested in A549 cells; also: nearly all actives have a fitted effect of over 35% in size
# AmpC detergent = AmpC beta-lactamase inhibition with detergent present. Potency, µM (top dose mostly 114 µM), most hits filed as inhibitors. hit rate 0.041% among 370,000. P00811. AmpC hydrolysis of nitrocefin, absorbance 480 nm, 0.01% Triton. AID 485294; also: nearly all actives have a fitted effect of over 25% in size
# Target sequence (P00811 whole entry, looked up): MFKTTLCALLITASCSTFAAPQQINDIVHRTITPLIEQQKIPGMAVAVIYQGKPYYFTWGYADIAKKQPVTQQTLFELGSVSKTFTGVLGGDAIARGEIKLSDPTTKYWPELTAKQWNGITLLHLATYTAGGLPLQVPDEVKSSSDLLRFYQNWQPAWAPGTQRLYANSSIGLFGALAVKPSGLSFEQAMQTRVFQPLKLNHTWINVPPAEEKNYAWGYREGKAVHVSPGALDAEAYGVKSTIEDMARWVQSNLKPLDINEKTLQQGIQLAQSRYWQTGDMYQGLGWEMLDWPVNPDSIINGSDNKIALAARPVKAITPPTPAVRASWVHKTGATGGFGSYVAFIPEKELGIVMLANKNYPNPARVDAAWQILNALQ
#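 20 mM phosphate pH 7.0 + 0.01% (detergent screen) or 0.0001% Triton X-100; 5.3 nM AmpC reagent; cpd preinc 15 min RT; nitrocefin (800 uM stock) to start; A480 q20 s × 4 min; Activity was normalised to no-enzyme and no-compound control wells.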
# SARS PLP yeast = SARS-CoV PLP inhibition in yeast; hit rate 0.19% among 330,000; S. cerevisiae expressing SARS-CoV PLpro, growth rescue; Potency, µM (top dose mostly 32.9 µM), most hits filed as activators; calls by dose curve; also: nearly all actives have a fitted effect of over 55% in size
# AmpC no deterg = blocks E. coli AmpC beta-lactamase in detergent-free assay. P00811. AmpC nitrocefin hydrolysis, absorbance 480 nm, 0.0001% Triton. Potency, µM (titrated, usually from 57.1 µM), actives largely listed as inhibitors. hit rate 0.52% among 330,000; also: nearly all actives have a fitted effect of over 20% in size
#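 AmpC (5.3 nM in the dispensed reagent) in 20 mM phosphate pH 7.0 with 0.01% (detergent screen) or 0.0001% Triton X-100 was preincubated with compounds for 15 min at room temperature. Nitrocefin was then added from an 800 uM solution, and hydrolysis was followed at 480 nm.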
# Hits are given with their value; i = inactive; ? = inconclusive; nt = no result given; [ ] = dose if it differs, or a comment. Hits are enriched below; roughly 1.3% of the tested compounds scored in any of these assays. Unless noted, calls follow the shape of the dose curve; as a rule, active = well fitted curve in the direction sought with a large enough effect; inconclusive = small, poorly fitted or top-dose-only effect, or another doubt; inactive = no such curve, though single readings can be large; an effect the other way counts as inactive or inconclusive.
SMILES,AMA1-RON2 inh,VACV Venus inh,Vaccinia mCherry,AmpC detergent,SARS PLP yeast,AmpC no deterg
Cc1ccccc1CCN(C(=O)Cn1nnc2ccccc21)C(C(=O)NC(C)(C)C)c1ccsc1 (stereo not given),i,i,i,i,i,i
O=C1c2ccccc2S(=O)(=O)c2cc(C(=O)N3CCC(C(=O)N4CCCCC4)CC3)ccc21,i,1.4µM,?,nt,nt,nt
O=C(CCS(=O)(=O)c1ccc(F)cc1)Nc1nnc(-c2cccs2)o1,i,13µM,?,i,i,i
CC(C)c1nccn1CCC(=O)O,i,i,i,i,i,i
COc1ccc(NC(=O)c2nc(-c3ccc(C)cc3)n3c2CCCCC3)cc1,nt,i[7.34 µM],i[7.34 µM],i,nt,nt
Cc1ncc2c(c1CNC(=O)c1cncs1)CCN(C(=O)c1csc(-c3cccs3)n1)C2,nt,i,i,nt,nt,nt
O=C(CSc1c[nH]c2ccccc12)N1CCCc2ccccc21,i,i,i,?,i,17.8µM
COc1cccc(C(=O)Nc2cccc(NC(=O)c3ccc(Cl)cc3Cl)c2)c1,nt,i,i,i,nt,nt
c1ccc(Cc2nnc3n2CCN(Cc2cnc(-c4ccccc4)s2)CC3)cc1,nt,i,i,nt,nt,nt
COc1ccc(NC(=O)CSc2nc(SC)ns2)cc1,i,?,11µM,i,i,i
COc1ccc(-c2cc3nc(-c4ccccc4)cc(N4CCCC(O)C4)n3n2)cc1 (stereo not given),i,?,12.6µM,i,i,i
O=C(CN1C(=O)CCSc2ccccc21)N1CCC2(CC1)OCCO2,i,nt,nt,i,i,0.28µM
O=C(Nc1cnn(Cc2ccc(Cl)c(Cl)c2)c1)C12CC3CC(CC(C3)C1)C2,i,?,18µM,i,i,i
Cc1cccc(/C=N/NC(=O)c2c(-c3ccccc3)noc2C)c1O,i,i,0.56µM,i,?,i
COc1ccc(OC)c(C(Cc2ccnc3ccccc23)Cc2ccnc3ccccc23)c1,nt,i,i,nt,nt,nt
COc1ccc(OC)c(/C=N/NC(=O)c2cc3c(OC)c(OC)ccc3[nH]2)c1,i,i,i,i,i,i
COc1ccccc1/C=N\NC(=O)c1c(C)nc2ccc(Cl)cn12,i,nt,nt,?,i,i
Cc1cc(N2CCN(C)CC2)ccc1NC(=O)c1c2c(nc3ccccc13)CCN(Cc1ccccc1)C2,i,?,i,i,i,i
COc1ccccc1CNC(=O)c1ccc(-c2ccccc2C(F)(F)F)o1,i,?,11.2µM,?,i,i
CC(=O)NC1C(=O)N(CCN2CCOCC2)c2ccc(C)cc21 (stereo not given),32µM,i,i,i,i,i
O=C1OC2(c3ccccc31)c1cc(I)c(O)c(I)c1Oc1c2cc(I)c(O)c1I,nt,nt,nt,50µM,i,25µM
Cc1ccc(-c2cc(C(F)F)n3ncc(C(=O)N4CCN(c5ccccn5)CC4)c3n2)cc1,i,i,i,i,i,11µM
CC1CCN(c2oc(-c3ccc(OCc4ccccc4Cl)cc3)nc2C#N)CC1,nt,i,i,nt,nt,nt
NC1=C(Br)C(=O)c2ncccc2C1=O,i,2.5µM,?,nt,nt,nt
CC(=NNc1nc2ccccc2o1)c1cc2ccccc2cn1,?,0.71µM,?,nt,nt,nt
SMILES,AMA1-RON2 inh,VACV Venus inh,Vaccinia mCherry,AmpC detergent,SARS PLP yeast,AmpC no deterg
CCCn1c(SCC(=O)N2CCCc3ccccc32)nc2c1c(=O)n(C)c(=O)n2C,i,nt,nt,35µM,i,i
Cc1cc2c(C)ccc(C)c2nc1SCC(=O)c1cccs1,i,nt,nt,?,i,0.18µM
O=C(CSc1nc(-c2ccncc2)nn1CC(=O)N1CCCCC1)NC1CCCC1,3.8µM,i,i,i,i,i
O=S1(=O)CCO[C@H]2CCCC[C@@H]2N1Cc1ccc(Cl)cc1,nt,?,10µM,nt,nt,nt
CC[C@]12c3[nH]c4ccc(Cl)cc4c3CCN1C(=O)[C@@H](CC(=O)NCC13CC4CC(CC(C4)C1)C3)C[C@@H]2C(=O)N1CCN(C(=O)C2CC2)CC1,i,10µM,i,nt,i,i
CCOc1ccc(NCc2nc3ccccc3n2CCOc2ccc(C)cc2)cc1,nt,?,i,i,nt,nt
CS(=O)(=O)c1cccc(C(=O)OCC(=O)NC(=O)Nc2ccccc2F)c1,i,i,i,nt,i,i
COC(=O)c1cc(CNC(=O)c2ccccc2)cc(NC(=O)c2ccccc2OC)c1,nt,i,i,nt,nt,nt
C[C@@H]1O[C@@H](O[C@@H]2C=C3CC[C@@H]4C(CC[C@]5(C)[C@@H](c6ccc(=O)oc6)CC[C@]45O)[C@@]3(C)CC2)[C@H](O)[C@H](O)[C@H]1O (stereo not given in full),i,?,31.6µM,i,i,i
O=C(CSc1n[nH]c(-c2ccncc2)n1)c1ccccc1,i,i,i,i,i,0.4µM
